The results in this text go back to PubChem BioAssay (Tox21).

Unmarked numbers belong to inactive results. Results filed as inconclusive are left out. Calls of active or inactive are those of the source. Unless noted, the call rests on the fitted dose curve; in most records, active means well fitted curve in the direction sought with a large enough effect in the repeat runs; inconclusive means weak or mixed curves; inactive means no such curve, though single readings can be large; an effect the other way counts as inactive or inconclusive.

The nature of assay [1]: qHTS assay to identify small molecule antagonists of the sonic hedgehog signaling (Shh) pathway (AID 1259369; calls by dose curve; further: nearly all actives have a fitted effect of over 45% in size; further: potency means the concentration at half of the fitted maximal effect). A digest of the protocol:
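Stable Gli1-Luc reporter NIH/3T3 clone; quantitative HTS in stimulated mode with conditioned medium. Luminescence measured after 24hr compound treatment at 37 C.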
In general terms: In qHTS, concentration-response curves come from the screen itself.

Assay [2] addresses Estrogen receptor beta (Homo sapiens) (UniProt Q92731). Briefly: qHTS assay to identify small molecule agonists of the estrogen receptor beta (ER-beta) signaling pathway (AID 1259377; active means well fitted activation curve with a large enough effect in the signal ratio in the repeat runs, not every such curve was filed as active; the % refers to the signal ratio). The method, boiled down: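 Measured by fluorescence intensity from a B/G FRET beta-lactamase substrate (2 h, room temperature) in ER-beta-UAS-bla HEK293T cells treated with DMSO-dissolved compounds for 16 hr at 37C and 5% CO2.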

For assay [3] the target is unchanged. As to the kind of experiment: qHTS assay to identify small molecule antagonists of the estrogen receptor beta (ER-beta) signaling pathway (AID 1259378; active means well fitted inhibition curve with a large enough effect in the signal ratio in the repeat runs, not every such curve was filed as active; the % refers to the signal ratio; further: potency means the concentration at half of the fitted maximal effect). A digest of the protocol:
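Antagonist mode: compounds added to beta-lactamase reporter HEK293T ER-beta-UAS cells stimulated with E2 (1nM final), 16 hr at 37C. LiveBLAzer B/G FRET substrate, 2 hours room temperature, fluorescence read-out.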

The nature of assay [4]: qHTS assay to identify small molecule agonists of the androgen receptor (AR) signaling pathway in the presence of an antagonist - cell viability counter screen (AID 1259379). Further: nearly all actives have a fitted effect of over 25% in size. Further: potency means the concentration at half of the fitted maximal effect.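 On activity change, negative = cytotoxicity: MDA-kb2 human breast cancer cells carrying an MMTV luciferase reporter; series mostly up to about 92 µM.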 A digest of the protocol:
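Nilutamide-containing (3.0uM final) MDA-kb2 cultures, 3,000 cells/well, were treated with compounds across 15 concentrations. After 16 hr at 37C with no CO2, cell viability was determined by CellTiter-Fluor fluorescence in the luciferase assay wells.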

Assay [5] in a line: qHTS assay to identify small molecule agonists of the estrogen receptor beta (ER-beta) signaling pathway - cell viability counter screen (AID 1259380). Further: nearly all actives have a fitted effect of over 30% in size. Further: potency means the concentration at half of the fitted maximal effect. The method, boiled down: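 Steps: plate ER-beta-UAS-bla HEK293T cells, rest 6 hr; add compounds in DMSO; incubate 16 hr at 37C, 5% CO2; add FRET substrate 2 hr; add CellTiter-Glo, wait 30 min at room temperature; read luminescence.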

Assay [6] deals with Androgen receptor (Homo sapiens) (UniProt P10275). Briefly: qHTS assay to identify small molecule agonists of the androgen receptor (AR) signaling pathway in the presence of an antagonist (AID 1259381; calls by dose curve; further: nearly all actives have a fitted effect of over 15% in size). A digest of the protocol: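 Reporter-gene luminescence from MDA-kb2 cells exposed 16hr at 37C (0% CO2) to 15-point compound titrations with 3.0uM final nilutamide as AR antagonist.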
Chain of Androgen receptor (Homo sapiens) (P10275 whole entry, looked up): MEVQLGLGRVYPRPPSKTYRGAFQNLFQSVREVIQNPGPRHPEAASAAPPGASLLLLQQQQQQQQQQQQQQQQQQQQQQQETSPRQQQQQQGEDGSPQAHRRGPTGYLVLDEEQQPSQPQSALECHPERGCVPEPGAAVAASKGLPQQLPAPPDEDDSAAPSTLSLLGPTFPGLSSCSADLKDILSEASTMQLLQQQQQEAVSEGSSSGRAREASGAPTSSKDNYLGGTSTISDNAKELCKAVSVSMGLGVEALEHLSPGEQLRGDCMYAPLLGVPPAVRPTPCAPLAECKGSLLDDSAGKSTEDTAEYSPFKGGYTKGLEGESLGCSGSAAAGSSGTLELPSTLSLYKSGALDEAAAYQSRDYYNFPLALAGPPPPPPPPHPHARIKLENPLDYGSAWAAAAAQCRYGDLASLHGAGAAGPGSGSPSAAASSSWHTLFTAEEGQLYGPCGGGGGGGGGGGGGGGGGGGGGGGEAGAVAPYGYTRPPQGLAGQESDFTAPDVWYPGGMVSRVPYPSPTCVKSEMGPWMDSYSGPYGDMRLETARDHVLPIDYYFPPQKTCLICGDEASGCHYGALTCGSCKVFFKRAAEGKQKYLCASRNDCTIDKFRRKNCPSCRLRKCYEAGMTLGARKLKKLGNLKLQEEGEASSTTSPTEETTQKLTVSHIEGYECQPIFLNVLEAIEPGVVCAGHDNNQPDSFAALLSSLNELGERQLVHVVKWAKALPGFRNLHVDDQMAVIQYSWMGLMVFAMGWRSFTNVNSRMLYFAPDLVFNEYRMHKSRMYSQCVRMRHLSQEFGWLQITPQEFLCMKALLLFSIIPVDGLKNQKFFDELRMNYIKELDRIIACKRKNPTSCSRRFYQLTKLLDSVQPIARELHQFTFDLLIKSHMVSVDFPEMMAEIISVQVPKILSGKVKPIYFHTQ

Assay [7] can be described thus: qHTS assay to identify small molecule antagonists of the estrogen receptor beta (ER-beta) signaling pathway - cell viability counter screen (AID 1259382).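 Further: HEK293T cells carrying ER-beta-UAS-bla reporter stimulated with estradiol; series mostly up to about 92 µM; nearly all actives have a fitted effect of over 55% in size.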 The method, boiled down:
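Viability is scored by CellTiter-Glo luminescence (30 min, room temperature) in ER-beta-UAS-bla HEK293T wells already read for reporter fluorescence. Compound exposure lasts 16 hr at 37C alongside 1nM 17-beta-estradiol in charcoal-stripped serum medium.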

Assay [8] addresses Estrogen receptor (Homo sapiens) (UniProt P03372). Briefly: qHTS assay to identify small molecule agonists of the estrogen receptor alpha (ER-alpha) signaling pathway in the presence of an antagonist (AID 1259383; calls by dose curve; further: top concentration of the series differs between compounds; nearly all actives have a fitted effect of over 15% in size). The method, boiled down: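 Readout was ERE-driven luciferase luminescence in VM7Luc4E2 cells, which express full-length ER-alpha endogenously. Compounds were tested at 15 concentrations for 22hr alongside 10.0nM ICI-182,780 (final concentration).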

Assay [9] is described as follows: qHTS assay to identify small molecule agonists of the estrogen receptor alpha (ER-alpha) signaling pathway in the presence of an antagonist - cell viability counter screen (AID 1259386).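 Further: cells exposed to compounds for 22 h at 37 °C before the viability read; nearly all actives have a fitted effect of over 30% in size.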 Further: potency means the concentration at half of the fitted maximal effect. On activity change, negative = cytotoxicity: series mostly up to about 92 µM. A digest of the protocol:
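In this counter screen, compound effects on VM7Luc4E2 viability were tested in the presence of the antagonist ICI-182,780 at 10.0nM final. Compounds were dosed at 15 concentrations, exposure lasted 22hr, and the CellTiter-Fluor signal was read.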

Assay [10] has as its target Progesterone receptor (Homo sapiens) (UniProt P06401). Briefly: qHTS assay to identify small molecule agonists of the progesterone receptor (PR) signaling pathway (AID 1346784; calls by dose curve; further: nearly all actives have a fitted effect of over 30% in size). A digest of the protocol: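 The screen uses PR-UAS-bla HEK 293T cells in charcoal-stripped serum (2%). Compounds are applied for 16 hr at 37C after a 6 hr pre-incubation, and reporter activity is detected with a FRET beta-lactamase substrate after 2 hr at room temperature.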

For assay [11] the target is unchanged. As to the kind of experiment: qHTS assay to identify small molecule antagonists of the progesterone receptor (PR) signaling pathway (AID 1346795; active means well fitted inhibition curve with a large enough effect in the signal ratio in the repeat runs, not every such curve was filed as active; the % refers to the signal ratio; further: potency means the concentration at half of the fitted maximal effect). A digest of the protocol:
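After 6 hr plating at 37C in 2% stripped-serum medium, PR-UAS-bla HEK293T cells got compounds, then 1 nM R5020. Sixteen hours later, LiveBLAzer substrate was applied for 2 hr at room temperature and fluorescence was recorded.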

The nature of assay [12]: qHTS assay to identify small molecule agonists of the progesterone receptor (PR) signaling pathway - cell viability counter screen (AID 1346799; calls by dose curve; further: nearly all actives have a fitted effect of over 45% in size; further: potency means the concentration at half of the fitted maximal effect). The method, boiled down:
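Viability was scored by ATP luminescence (CellTiter-Glo, 30 min, room temperature) in the same wells used for the reporter readout, after 16 hr compound exposure of PR-UAS-bla HEK293T cells.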

Assay [13] can be described thus: qHTS assay to identify small molecule antagonists of the TGF-beta/Smad signaling pathway - cell viability counter screen (AID 1346824). Further: nearly all actives have a fitted effect of over 50% in size. A digest of the protocol: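 Cytotoxicity counter-screen run in the same wells as the beta-lactamase Smad reporter read: CellTiter-Glo luminescence after 30 min at room temperature. HEK 293T SBE-bla cells had 5 hr compound exposure at 37 C with TGF-beta1 (0.25 ng/mL stock).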

The nature of assay [14]: qHTS assay to identify small molecule agonists of the TGF-beta/Smad signaling pathway - cell viability counter screen (AID 1346829). Further: top concentration of the series differs between compounds; nearly all actives have a fitted effect of over 45% in size. A digest of the protocol: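 Here the cytotoxicity of library compounds is measured in SBE-bla HEK 293T cells treated for 5 hr, using CellTiter-Glo added to wells already read for the beta-lactamase reporter.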
Assay [15] is described as follows: qHTS assay to identify small molecule agonists of the TGF-beta/Smad signaling pathway (AID 1346859; active means well fitted activation curve with a large enough effect in the signal ratio in the repeat runs, not every such curve was filed as active; the % refers to the signal ratio; further: series mostly up to about 77 µM). The method, boiled down: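 Dual-wavelength fluorescence (460/530 nm emission) quantified beta-lactamase expression under the Smad binding element in HEK 293T cells following 5 hr compound treatment at 37 C.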
Assay [16] in a line: qHTS assay to identify small molecule agonists or antagonists of the thyroid stimulating hormone receptor (TSHR) signaling pathway - wild type cell line counter screen (AID 1259384; calls by dose curve; further: potency means the concentration at half of the fitted maximal effect). The method, boiled down:
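Counter screen in untransfected Hek293: compounds (15-point titration, triplicate) plus phosphodiesterase inhibitor Ro20-1724 added after 18 h plating; 30 min RT. Intracellular cAMP via competitive d2/cryptate immunoassay, 1 h incubation.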

Assay [17] addresses Thyrotropin receptor (Homo sapiens) (UniProt P16473). As to the kind of experiment: qHTS assay to identify small molecule antagonists of the thyroid stimulating hormone receptor (TSHR) signaling pathway (AID 1259385; calls by dose curve; further: nearly all actives have a fitted effect of over 20% in size). A digest of the protocol:
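Antagonist mode: compound-treated TSHR-expressing HEK293 cells were stimulated with 1.5 ng/mL TSH (final) in presence of Ro20-1724 for 30 min at RT. HTRF cAMP detection after 1 h; each compound tested at 15 concentrations, triplicate.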

Assay [18] is described as follows: qHTS assay to identify small molecule antagonists of the progesterone receptor (PR) signaling pathway - cell viability counter screen (AID 1346798). Further: series mostly up to about 92 µM; nearly all actives have a fitted effect of over 50% in size. The method, boiled down:
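Viability was determined by ATP-based luminescence (CellTiter-Glo) in PR-UAS-bla HEK293T cells cultured in 2% charcoal-stripped serum and incubated 16 hr with compounds under R5020 stimulation.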

The target in assay [19] is Thyrotropin-releasing hormone receptor (Homo sapiens) (UniProt P34981). As to the kind of experiment: qHTS assay to identify small molecule antagonists of the thyrotropin-releasing hormone receptor (TRHR) signaling pathway (AID 1346877; active means well fitted inhibition curve with a large enough effect in the repeat runs, not every such curve was filed as active; further: series mostly up to about 51 µM). The method, boiled down: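 Kinetic fluorescence (3 min, 1 s resolution) following stimulation with TRH at 1 nM final; HEK293 cells bearing human TRHR; 5 min compound preincubation at RT; concentration-response over 15 points, triplicates.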
Chain of Thyrotropin-releasing hormone receptor (Homo sapiens) (P34981 whole entry, looked up): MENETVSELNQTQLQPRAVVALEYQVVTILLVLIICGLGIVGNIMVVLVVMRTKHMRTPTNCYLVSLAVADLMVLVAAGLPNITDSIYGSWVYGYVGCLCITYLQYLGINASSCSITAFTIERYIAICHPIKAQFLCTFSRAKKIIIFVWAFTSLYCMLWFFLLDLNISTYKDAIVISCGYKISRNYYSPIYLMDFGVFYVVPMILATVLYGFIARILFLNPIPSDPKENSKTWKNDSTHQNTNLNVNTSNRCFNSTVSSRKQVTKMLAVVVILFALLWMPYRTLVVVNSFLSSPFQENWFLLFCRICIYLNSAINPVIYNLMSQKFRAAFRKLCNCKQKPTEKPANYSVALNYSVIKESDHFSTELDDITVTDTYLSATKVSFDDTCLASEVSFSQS

Assay [20] has the same target. As to the kind of experiment: qHTS assay to identify small molecule agonists of the thyrotropin-releasing hormone receptor (TRHR) signaling pathway (AID 1346891; calls by dose curve;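 further: HEK293 cells expressing TRHR with calcium dye readout; series mostly up to about 58 µM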). The method, boiled down:
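Kinetic fluorescence (3 min, 1 s intervals) reported intracellular calcium after compound transfer onto TRHR-Hek293 cells pre-loaded with dye for 2 h at 37 °C.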
On the % scale 0 is the no-effect control and ±100 the full control effect.

Chain of Estrogen receptor (Homo sapiens) (P03372 whole entry, looked up): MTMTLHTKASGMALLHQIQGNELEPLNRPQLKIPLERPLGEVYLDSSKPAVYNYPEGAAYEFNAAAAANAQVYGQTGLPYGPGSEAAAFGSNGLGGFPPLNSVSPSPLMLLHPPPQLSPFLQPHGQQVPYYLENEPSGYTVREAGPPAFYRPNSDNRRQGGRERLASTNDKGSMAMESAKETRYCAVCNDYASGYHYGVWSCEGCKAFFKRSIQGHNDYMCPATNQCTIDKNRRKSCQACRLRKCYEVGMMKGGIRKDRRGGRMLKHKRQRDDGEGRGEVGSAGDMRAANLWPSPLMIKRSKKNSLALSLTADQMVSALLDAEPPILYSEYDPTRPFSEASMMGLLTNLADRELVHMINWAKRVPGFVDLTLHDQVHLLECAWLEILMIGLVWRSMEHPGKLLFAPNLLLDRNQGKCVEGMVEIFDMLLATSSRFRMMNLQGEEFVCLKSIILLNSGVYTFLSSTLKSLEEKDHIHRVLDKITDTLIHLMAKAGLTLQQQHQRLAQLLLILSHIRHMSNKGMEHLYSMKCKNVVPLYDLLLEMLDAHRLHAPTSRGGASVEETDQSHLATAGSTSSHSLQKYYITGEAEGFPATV
Chain of Progesterone receptor (Homo sapiens) (P06401 whole entry, looked up): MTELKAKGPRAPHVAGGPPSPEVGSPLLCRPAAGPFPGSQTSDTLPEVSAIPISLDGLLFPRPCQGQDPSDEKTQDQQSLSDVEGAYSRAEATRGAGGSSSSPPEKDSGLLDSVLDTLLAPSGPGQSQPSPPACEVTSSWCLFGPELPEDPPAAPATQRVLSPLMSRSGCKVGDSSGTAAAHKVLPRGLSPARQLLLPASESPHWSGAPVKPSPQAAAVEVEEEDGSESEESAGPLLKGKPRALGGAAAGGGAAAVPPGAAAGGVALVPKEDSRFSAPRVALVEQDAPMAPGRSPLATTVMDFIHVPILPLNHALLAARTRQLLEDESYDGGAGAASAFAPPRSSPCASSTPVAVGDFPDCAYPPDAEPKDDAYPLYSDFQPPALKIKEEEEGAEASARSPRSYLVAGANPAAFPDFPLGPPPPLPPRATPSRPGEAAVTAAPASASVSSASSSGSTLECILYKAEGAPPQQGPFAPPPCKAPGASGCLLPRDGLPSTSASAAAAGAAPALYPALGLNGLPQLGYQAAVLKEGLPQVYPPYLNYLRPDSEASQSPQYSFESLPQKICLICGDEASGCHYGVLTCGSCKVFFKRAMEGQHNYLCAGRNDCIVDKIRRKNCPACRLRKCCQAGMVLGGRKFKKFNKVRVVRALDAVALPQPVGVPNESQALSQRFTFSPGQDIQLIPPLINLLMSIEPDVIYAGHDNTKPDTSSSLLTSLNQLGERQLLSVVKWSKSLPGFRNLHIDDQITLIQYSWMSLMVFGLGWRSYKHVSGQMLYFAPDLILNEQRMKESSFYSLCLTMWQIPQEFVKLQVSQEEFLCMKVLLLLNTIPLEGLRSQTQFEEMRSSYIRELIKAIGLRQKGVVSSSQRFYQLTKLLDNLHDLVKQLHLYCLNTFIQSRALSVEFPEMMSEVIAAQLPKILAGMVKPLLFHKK
Chain of Estrogen receptor beta (Homo sapiens) (Q92731 whole entry, looked up): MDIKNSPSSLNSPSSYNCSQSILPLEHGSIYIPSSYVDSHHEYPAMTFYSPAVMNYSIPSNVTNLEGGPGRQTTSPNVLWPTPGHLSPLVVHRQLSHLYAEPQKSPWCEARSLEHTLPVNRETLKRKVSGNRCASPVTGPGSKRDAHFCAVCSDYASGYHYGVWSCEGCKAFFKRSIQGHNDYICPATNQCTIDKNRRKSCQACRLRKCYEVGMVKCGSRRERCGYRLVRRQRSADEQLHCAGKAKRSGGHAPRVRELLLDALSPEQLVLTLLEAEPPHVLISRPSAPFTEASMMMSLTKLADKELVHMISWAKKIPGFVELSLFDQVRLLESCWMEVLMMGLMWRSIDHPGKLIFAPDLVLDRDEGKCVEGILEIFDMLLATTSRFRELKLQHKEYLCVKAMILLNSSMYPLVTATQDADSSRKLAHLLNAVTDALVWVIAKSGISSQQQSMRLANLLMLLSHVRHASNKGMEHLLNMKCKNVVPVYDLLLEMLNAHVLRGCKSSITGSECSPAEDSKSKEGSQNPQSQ
Chain of Thyrotropin receptor (Homo sapiens) (P16473 whole entry, looked up): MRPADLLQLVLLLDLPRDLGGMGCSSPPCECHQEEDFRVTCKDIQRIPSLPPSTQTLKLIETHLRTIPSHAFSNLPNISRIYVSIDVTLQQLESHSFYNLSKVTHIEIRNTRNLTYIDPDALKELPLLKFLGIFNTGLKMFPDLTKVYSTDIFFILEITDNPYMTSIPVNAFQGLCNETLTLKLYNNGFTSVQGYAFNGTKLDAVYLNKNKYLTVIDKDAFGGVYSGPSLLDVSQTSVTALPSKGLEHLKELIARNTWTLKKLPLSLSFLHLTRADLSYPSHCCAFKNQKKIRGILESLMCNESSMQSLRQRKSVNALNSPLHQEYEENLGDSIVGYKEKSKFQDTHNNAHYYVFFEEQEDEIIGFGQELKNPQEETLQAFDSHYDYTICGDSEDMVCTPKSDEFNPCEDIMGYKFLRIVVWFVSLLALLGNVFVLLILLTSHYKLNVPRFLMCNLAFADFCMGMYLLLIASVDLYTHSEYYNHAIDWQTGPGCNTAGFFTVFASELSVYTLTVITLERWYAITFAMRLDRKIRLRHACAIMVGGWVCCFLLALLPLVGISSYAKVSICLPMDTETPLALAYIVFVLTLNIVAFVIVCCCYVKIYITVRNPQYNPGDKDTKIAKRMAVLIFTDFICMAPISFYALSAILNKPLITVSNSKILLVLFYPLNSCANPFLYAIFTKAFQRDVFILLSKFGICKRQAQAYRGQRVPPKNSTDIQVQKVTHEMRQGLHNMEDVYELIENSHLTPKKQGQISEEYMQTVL

As for `CCO[C@H](Cc1ccc(OCCc2ccc(OS(C)(=O)=O)cc2)cc1)C(=O)O`, the Potency result in assay [1], in [2], in [3], in assay [4], in [5] and in assay [6] was “inactive” throughout. Moreover, the Potency entry in [7], in assay [8], in assay [9], in [10], in [11] and in [12] was “inactive” each time. The Potency result in [13] and in [15] was “inactive” each time. The result in [14] was inactive.

Turning to `COC(C)(C)CCO`, the Potency entry in assay [1], in assay [2], in assay [3], in assay [4], in [5] and in assay [7] was “inactive” in each case. In addition, the Potency result in [16], in assay [17], in assay [9], in assay [10], in assay [11] and in assay [18] was “inactive” each time. Also, the Potency entry in [12] and in assay [15] was “inactive” each time. The result in assay [14] and in [19] was inactive.

Take `CCOc1ccc(O)cc1`: the Potency in [1] was 15.4 µM (active). Moreover, the Potency result in assay [2], in assay [3], in assay [4], in [5], in assay [7] and in assay [8] was “inactive” throughout. Further, the Potency entry in assay [16], in assay [17], in assay [9], in assay [10], in assay [11] and in [18] was “inactive” in each case. The Potency result in assay [12], in assay [13], in assay [15] and in assay [20] was “inactive” throughout. The outcome in [14] and in assay [19] was inactive.

Turning to `O=S(=O)(Oc1ccc(Cl)cc1)c1ccccc1`, the Potency result in assay [1], in assay [2], in assay [3], in assay [4], in [5] and in assay [7] was “inactive” throughout. Moreover, the Potency result in assay [8], in assay [16], in assay [9], in assay [18], in assay [12] and in assay [15] was “inactive” in each case. In assay [20], the Potency result was “inactive”. In assay [11], the Potency is 24.3 µM (active). For the same compound, the compound was called inactive in [14] and in assay [19].

Consider `OCc1cc(C(O)CNCCCCCCOCCCCc2ccccc2)ccc1O` (stereo not given), for which the Potency is 6.68 µM (active) in assay [1]; 16.8 µM (active) in [3]; 26.6 µM (active) in assay [4]; 21.1 µM (active) in assay [5]; 0.0009 µM (active) in assay [16]; 11.9 µM (active) in assay [9]. Besides, the Potency entry in assay [2], in [8], in [17], in [10], in assay [18] and in [12] was “inactive” throughout. For the same compound, the Potency result in assay [13], in assay [15] and in assay [20] was “inactive” throughout. Besides, the compound was classed as inactive in [14] and in assay [19].

For `CC(C)(O)c1ccc(CNC(=O)c2cccnc2Oc2ccc(F)cc2)cc1`, the Potency in assay [1] is 0.273 µM (active). The Potency result in [2], in assay [3], in [4], in assay [5], in [7] and in assay [16] was “inactive” throughout. Also, the Potency entry in assay [17], in assay [9], in assay [10], in [11], in assay [13] and in assay [15] was “inactive” throughout. Besides, the outcome in [14] was inactive.

Take `CC(CSC(=O)c1ccccc1)C(=O)N1C[C@@H](Sc2ccccc2)C[C@H]1C(=O)O` (stereo not given in full): the activity change, negative = inhibition was 9.12% [at 19 µM] in [1], -6.99% [at 19 µM] in [17] and 1.77% [at 18.9 µM] in assay [11]. In addition, the activation in assay [2] is -2.37% [at 19 µM]; in assay [15], 0.21% [at 15.8 µM]; in assay [20], -0.201% [at 11.8 µM]. Besides, the activity, negative = inhibition in assay [3] was -3.38% [at 19 µM]; in assay [19], -5.47% [at 10.5 µM]. The activity change, negative = cytotoxicity was 1.42% [at 19 µM] in [4]; 0.0866% [at 19 µM] in assay [5]; 5.8% [at 19 µM] in [7]; 3.85% [at 19 µM] in assay [9]; -8.73% [at 18.9 µM] in [18]; -1.53% [at 19 µM] in assay [12]. In assay [14], the activity change, negative = cytotoxicity is 4% [at 15.8 µM]. The Potency result in assay [8] was “inactive”. Moreover, the cAMP activity change in assay [16] was 7.8% [at 18.9 µM, active compounds read high]. Also, the viability change, negative = cytotoxic in [13] is -6.88% [at 15.8 µM].

As for `CCCCCCCCCCCCCCCCOS(=O)(=O)O`, the Potency entry in assay [1], in [2], in assay [3], in assay [4], in assay [6] and in assay [8] was “inactive” in each case. Further, the Potency entry in assay [16], in assay [9], in assay [10], in assay [11], in [13] and in [15] was “inactive” each time. Besides, the Potency was 33.5 µM (active) in assay [5] and 18.8 µM (active) in [12]. Also, the result in [14] was inactive.
